The record followed here is PubChem BioAssay (EPA / NIEHS).

Molecules are shown by their SMILES. More than one record can exist for a structure, and the calls need not agree. Calls of active or inactive are those of the source. Rule for the calls: active = hit-call score of the fitted dose curve at least 0.9, where 1 is the maximum; inactive = score below 0.9.

Read-out in the assay: growth arrest and DNA damage 45 (GADD45G), GADD45G (gene 10912)
Nature of the assay: LTEA_HepaRG_GADD45G: Life Technologies and Expression Analysis (LTEA) Assay for growth arrest and DNA damage 45 (GADD45G) using HepaRG (AID 2283499). The note with it: mRNA level, 48 h; actives raise or lower the signal. On the procedure:
LTEA_HepaRG is a cell based, multiplexed-readout assay that uses HepaRG, a human liver cell line, with measurements taken at 48 hours after chemical dosing on a 96-well plate.LTEA_HepaRG_GADD45G is one of 102 assay component(s) measured in the LTEA HepaRG cell culture assay. It is a marker of Cell proliferation, survival, death.Data from the assay component LTEA_HepaRG_GADD45G was analyzed into 1 endpoint. This assay endpoint, LTEA_HepaRG_GADD45G, was analyzed with bidirectional fitting relative to DMSO as the negative control and baseline of activity. Using a type of inducible reporter, measures of mRNA induction for gain or loss-of-signal activity can be used to understand regulation of transcription factor activity. To generalize the intended target to other relatable targets, this assay endpoint is annotated to the mutagenicity response intended target family, where the subfamily is Cell proliferation, survival, death.
A total of 1060 chemcials from the ToxCast library were tested in eight-point concentration-response experiments. Cell culture and cytotoxicity assays were conducted at Thermo Fisher Scientific's Custom Services facility (Madison, WI). A single lot of human HepaRG cells (Thermo Fisher Scientific, Frederick, MD) was used for the cell culture experiments. 96-well format collagen type I coated plates of human HepaRG cells were prepared using established methods. Briefly, cryopreserved HepaRG cells were thawed, plated at a density of approximately 100,000 cells/well in HepaRG Thaw, Plate, and General Purpose media (HPRG770, Thermo Fisher Scientific), and incubated for 48 hours. 0.5% DMSO was selected as vehicle control to balance the requisite need of DMSO in HepaRG cultures to maintain differentiation (for example, baseline metabolism, proportions of hepatocytes vs. cholangiocytes), while enabling further hepatic receptor pathway activation (for example, PXR and CAR) in response to chemical exposure. 48 hours after plating, the culture medium was replaced with HepaRG Serum-Free Incudtion Media. Cells were exposed to each test chemical in duplicate and maintained in CO2 incubators for another 48 hours. Chemical plates were thawed to room temperature and 200x concentrations of treatment groups were prepared. 8-point conentration-reponse curves were made with the highest exposure at 100 uM, followed by half-log dilutions, all in 0.5% DMSO. Each test plate contained variouse controls, induction positive controls (1mM phenobarbital), cytotoxicity positive controls ([…] aflatoxin B1), vehicle controls (0.5% DMSO), and total lysis controls (0.5% DMSO). Cell morphology images were taken using an Essen IncuCyte FLR automated microscope, with six 96-well plates imaged in about 24 minutes. Images were captured and exported and JPEG files. Spent culture media was transfered to black-well plates for the LDH assay, and remaining media was sorted at -80 C for later use. Cells were treated with RLT buffer and frozen until shipped for gene expression analysis. Total RNA was isolated from the cell suspension in 75 uL of Buffer RLT (Qiagen, Germantown, MD 20874) by Quintiles/Expression Analysis (Durham, NC) using a custom isolation procedure. Total RNA from each plate well was transferred to a preamplification plate. Fluidigm's 96.96 Dynamic ArrayTM (Fluidigm, Amsterdam, the Netherlands) technology was used for gene expression analyses by quantitative reverse transcription polymerase chain reaction (qRT-PCR, performed by Quintiles/Expression Analysis, Durham, NC)89. Standard TaqManTM Assays (Applied Biosystems/ThermoFisher Scientific, Foster City, CA) were used to assess the expression of 93 genes selected based on their selectivity and sensitivity to important hepatic receptors known to be modulated by environmental chemicals; importance in human hepatocyte functionality; and hepatotoxicity. […]
Consider `CCc1ccc(C(=O)NN(C(=O)c2cc(C)cc(C)c2)C(C)(C)C)cc1`, for which the result was inactive.

With `COP(=S)(OC)Oc1ccc([N+](=O)[O-])cc1`, the result was inactive.

On to `CNC(=O)/C=C(\C)OP(=O)(OC)OC`, for which the compound was classed as inactive.

For `O=C(O)COc1ccc(Cl)cc1Cl`, the call was inactive.

In the case of `CC(C)(C)C(O)C(Oc1ccc(Cl)cc1)n1cncn1` (stereo not given), the compound was classed as inactive.

As for `CC1(c2ccc(Oc3ccccc3)cc2)OC(=O)N(Nc2ccccc2)C1=O` (stereo not given), the AC50 (in general, the concentration at which the activity in the assay is half-maximal) was 12.3 µM (active).

Turning to `CC(C)OC(=O)Nc1cccc(Cl)c1`, the call was inactive.

In the case of `CCC(C)Nc1c([N+](=O)[O-])cc(C(C)(C)C)cc1[N+](=O)[O-]` (stereo not given), the compound was called inactive.

Consider `C#CCN1C(=O)COc2cc(F)c(N3C(=O)C4=C(CCCC4)C3=O)cc21`, for which the outcome was inactive.

With `CC(C)(C)C(O)/C(=C\c1ccc(Cl)cc1Cl)n1cncn1` (stereo not given), the AC50 was 29.5 µM (active).

As for `CCN(CC)C(=O)SCc1ccc(Cl)cc1`, the compound was classed as inactive.

Turning to `Oc1cc(Cl)ccc1Oc1ccc(Cl)cc1Cl`, the compound was classed as inactive and the AC50 is 51 µM (active).

Consider `C[C@H]1[C@H](c2ccc(Cl)cc2)SC(=O)N1C(=O)NC1CCCCC1`, for which the AC50 was 72.9 µM (active).

As for `O=C(Nc1ccccc1)Nc1cnns1`, the call was inactive.

`CNC(=O)Oc1ccccc1OC(C)C`: the call was inactive.

On to `CC[C@H](C)[C@H]1O[C@]2(C=C[C@@H]1C)C[C@@H]1C[C@@H](C/C=C(\C)[C@@H](O[C@H]3C[C@H](OC)[C@@H](O[C@H]4C[C@H](OC)[C@@H](O)[C@H](C)O4)[C@H](C)O3)[C@@H](C)/C=C/C=C3\CO[C@@H]4[C@H](O)C(C)=C[C@@H](C(=O)O1)[C@]34O)O2` (tested in a mixture with another compound), for which the compound was classed as inactive.

For `CN1CSC(=S)N(C)C1`, the result was inactive.

As to `O=C(O)CCCOc1ccc(Cl)cc1Cl`, the outcome was inactive.

Regarding `CNC(=O)CSP(=S)(OC)OC`, the call was inactive.

With `N#CN`, the call was inactive.

For the compound `ClC1C(Cl)C(Cl)C(Cl)C(Cl)C1Cl` (stereo not given), the compound was classed as inactive and the AC50 was 0.488 µM (active).

With `O=C(NC(=O)c1c(F)cccc1F)Nc1ccc(OC(F)(F)C(F)OC(F)(F)F)c(Cl)c1` (stereo not given), the outcome was inactive.

With `N#Cc1c(Cl)c(Cl)c(Cl)c(C#N)c1Cl`, the compound was called inactive.

Consider `COP(=O)(OC)OC=C(Cl)Cl`, for which the compound was classed as inactive.

Regarding `CC(C)N(C(=O)COc1nnc(C(F)(F)F)s1)c1ccc(F)cc1`, the call was inactive.

Consider `OCCOc1ccccc1`, for which the compound was classed as inactive.

Regarding `CCOC1Oc2ccc(OS(C)(=O)=O)cc2C1(C)C` (stereo not given), the AC50 is 78.3 µM (active).

As for `CNC(=O)Oc1cccc(N=CN(C)C)c1`, the call was inactive.

In the case of `Clc1ccccc1-c1nnc(-c2ccccc2Cl)nn1`, the compound was classed as inactive.

In the case of `CCC(C)(NC(=O)c1cc(Cl)c(C)c(Cl)c1)C(=O)CCl` (stereo not given), the call was inactive.

Regarding `Oc1ccc(Cl)cc1Cc1ccccc1`, the compound was classed as inactive.

For the compound `Cc1[nH]c(=O)n(C(C)(C)C)c(=O)c1Cl`, the call was inactive.

As for `O=[N+]([O-])c1c(Cl)c(Cl)c(Cl)c(Cl)c1Cl`, the compound was called inactive.

On to `CCCN(CCOc1c(Cl)cc(Cl)cc1Cl)C(=O)n1ccnc1`, for which the AC50 was 13 µM (active).

With `O=S1OCC2C(CO1)C1(Cl)C(Cl)=C(Cl)C2(Cl)C1(Cl)Cl` (stereo not given), the concentration at half-maximal activity (AC50) was 88.6 µM (active).

For the compound `CC1(C)C(C=C(Cl)Cl)C1C(=O)OC(C#N)c1ccc(F)c(Oc2ccccc2)c1` (stereo not given), the result was inactive.

As for `O=C1c2ccccc2C(=O)N1SC(Cl)(Cl)Cl`, the call was inactive.

In the case of `COc1nn(CSP(=S)(OC)OC)c(=O)s1`, the result was inactive.
